This is part of a sample that, as a whole, favours compounds with a hit. Of some 83,000 tested, about 20% had one in any assay.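 Each cell line was grown in a 96-well plate and treated with one concentration of compound for 48 hours. Values below 10 were considered active.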 A number with no mark means an inactive call. Activity calls are given as the source filed them.

The assay has as its system HL-60(TB) leukemia. The experiment in a line: NCI-60 one-dose screen, 48 h (100 = growth as untreated, 0 = no growth, -100 = all killed). Particulars: 10 µM unless noted.
With `O=C(NN(C(=O)c1ccccc1)c1cccs1)c1ccccc1`, the growth was 101%.
As for `COc1cc(C2CC(c3cccc(Nc4ccncc4)c3)=NN2C(C)=O)cc(OC)c1OC` (stereo not given), the growth was 94.6%.
Then `CC(C)C[C@H](C(=O)N[C@H](C(N)=O)C(C)C)N1CC=CCN(OCc2ccccc2)S1(=O)=O`, with 119% [2.5 µM]; and `O=C(Nc1ccc(Oc2cccc(F)c2)c(Cl)c1)c1cnccn1`, with 3.12% (active); and `COC(=O)c1ccc(NC(=O)Nc2ccc(C(=O)OC)cc2)cc1`, with 92.8%.
The figure for `O=C(NCc1ccccc1)c1cccc([N+](=O)[O-])c1` is 101%.
Then `COc1ccc(-c2csc(NC(=O)Nc3nc(-c4ccc(OC)cc4)cs3)n2)cc1`, with 80.6%.
In the case of `COc1cc2c(cc1[N+](=O)[O-])-c1ccc([N+](=O)[O-])cc1/C2=N\O`, the growth is 89.5%.
Turning to `C[C@@H](N)c1ccc(C(=O)Nc2ccnc3[nH]ccc23)cc1`, the growth is 67.5%.
Turning to `Cn1c2c(c3ccc(Cl)c(Cl)c31)C(C#N)C(C)(C)NC2=O` (stereo not given), the growth is 69.3%.
The figure for `C/C(=N\N1CC(=O)NC1=O)c1ccc([N+](=O)[O-])o1` is 62.7%; for `CC1CN(/N=C/c2ccc([N+](=O)[O-])o2)C(=N)O1` (stereo not given) it is 99.8%.
Then `O=CN1N=C(c2ccc3c(c2)OCO3)CC1c1cccc(Nc2ccnc3cc(C(F)(F)F)ccc23)c1` (stereo not given), with 72.8%; and `C[C@@H](Oc1cc(-n2cnc3ccc(CN4CCN(C)CC4)cc32)sc1C(N)=O)c1ccccc1C(F)(F)F`, with -19.4% (active); and `C=C(CN1CC=CCC1)[C@@H]1CC[C@]2(CO)CC[C@]3(C)[C@H](CC[C@@H]4[C@@]5(C)CC[C@H](O)C(C)(C)[C@@H]5CC[C@]43C)[C@@H]12`, with 99.9%.
The figure for `O=c1c(O)cccn1CCCNCCCN(CCCn1cccc(O)c1=O)CCCn1cccc(O)c1=O` is 120%; for `Cc1ccc(-n2nc3c(c(C#N)c2=O)CC(c2ccccc2[N+](=O)[O-])C([N+](=O)[O-])=C3O)cc1` (stereo not given) it is 91.6%; for `Cc1ccc(Cn2c(-c3nonc3N)nc3ccccc32)cc1` it is 71.8%.
On to `CCCC(=O)Nc1ccccc1C(=O)O`, for which the growth is 94.1%.
As for `O=C(c1cccc(Br)c1)N1CCN(c2ccnc3cc(Cl)ccc23)CC1`, the growth is 92.6%.
With `CN1CCN(Cc2ccc(NC(=O)c3ccc(C(C)(C)C)c(C#Cc4cnc5cccnn45)c3)cc2C(F)(F)F)CC1`, the growth was -17.4% (active).
Then `C[C@]12CC[C@@H]3c4ccc(O)c([N+](=O)[O-])c4CC[C@H]3[C@@H]1CC[C@@H]2NS(=O)(=O)c1ccc(C(F)(F)F)cc1`, with -11.6% (active); and `COc1cccc(/C=C/C(=O)/C=C(/C=C/c2cccc(OC)c2OC)OB(F)F)c1OC`, with 26.1%.
The figure for `Cn1c(C(=O)c2cccc3ccccc23)nc2ccccc21` is 3.94% (active); for `COc1ccc(Cn2cc(C(=O)N=Nc3c(O)[nH]c4ccc(Br)cc34)nn2)cc1` it is 85.2%.
With `CCOC(=O)c1ccc(NC(=O)CCCN(CC)CC)cc1`, the growth is 100%.
As for `CC/C=C\C[C@H]1C/C=C2/C(=O)C=C[C@H]2C/C=C\CCCC(=O)O1`, the growth is 7.94% (active).
Turning to `O=C1/C(=C\c2ccccc2)CN(C(=O)c2ccccc2)C/C1=C\c1ccccc1`, the growth was 29.6%.
Take `c1ccc2cc(C[n+]3ccn(CCCCCCCCCCn4cc[n+](Cc5ccc6ccccc6c5)c4)c3)ccc2c1`: the growth was -67.8% (active).
As for `S=C(c1ccc2c(c1)OCO2)N1CCN(c2ccccc2Cl)CC1`, the growth was 87.6%.
In the case of `CCN(CC)c1ccc2nc3c4ccccc4c(=NC(=O)c4ccccc4-c4c5ccc(N(CC)CC)cc5[o+]c5cc(N(CC)CC)ccc45)cc-3oc2c1`, the growth is -69.7% (active).
Then `CC(C)(C)n1nc(C2CC2)c(Br)c1NC(=O)c1ccccc1F`, with 104%.
The figure for `O=C1NC(=O)C(Cc2ccc(OCc3ccc(-c4ccc(Cl)cc4Cl)cc3)cc2)S1` (stereo not given) is 56.9%; for `O=C(CCl)NNc1nccc(Nc2ccc(S(=O)(=O)Nc3ccncc3)cc2)n1` it is 36.5%; for `CCOC(=O)C1=C(C)N=c2s/c(=C\c3ccccc3O)c(=O)n2C1c1ccc(OC)c2ccccc12` (stereo not given) it is -48.6% (active).
The figure for `COc1cc(/C=N/NC(=O)c2cnn3c2NC(c2ccccc2)C3)ccc1OCc1ccccc1` (stereo not given) is -0.0884% (active); for `COc1ccc(-c2nc3sccn3c2-c2nc3c([nH]2)C(=O)c2ccccc2C3=O)cc1` it is 94%; for `COc1cc(/C=C/C(=O)CC(=O)/C=C/c2ccc(O)c(OC)c2)ccc1O` it is 0.358% (active).
Take `Cc1c(Cl)cc(-n2c(=O)c3ccccc3c3ccccc3c2=O)cc1Cl`: the growth was 90.8%.
Then `Cc1ccc(/C=C/C(=N/N=C(N)N)c2ccccc2)cc1`, with 7.52% (active).

The record behind these values is PubChem BioAssay (NCI).
